Reference: PubChem BioAssay (NCATS)
Where “and” joins values, the source holds several entries; their conditions need not be identical. Identical values can stand only once. Values without a mark were called inactive. Records with an inconclusive call do not appear. Where a call stands in place of a potency, no number is given. Calls of active or inactive are those of the source. Unless noted, the call rests on the fitted dose curve; in most records, active means well fitted curve in the direction sought with a large enough effect; inconclusive means small, poorly fitted or top-dose-only effect, or another doubt; inactive means no such curve, though single readings can be large; an effect the other way counts as inactive or inconclusive.

Tests used:
[1] = Drug repurposing screens with cells derived from glioblastoma tumor samples (AID 1345199); conditions: GBM patient neurospheres viability, ATP luminescence, 48 h; for Potency: tumour line A; further: potency means the concentration at half of the fitted maximal effect; on all read-outs here: nearly all actives have a fitted effect of over 40% in size
Summary of the method: (§1)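 Primary testing used CD133+ neurospheres from four GBM patients, seven concentrations, 48 h exposure and ATP-based viability; confirmation added three slower-growing patient lines.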

[2] = biological target: Nuclear receptor subfamily 1 group I member 2 (Rattus norvegicus) (UniProt Q9R1A7); assay: qHTS assay for small molecule activators of the rat pregnane X receptor (rPXR) signaling pathway (AID 651751; call rule not given here); conditions: rPXR reporter cells, luciferase (One-Glo), 24 h
Chain of Nuclear receptor subfamily 1 group I member 2 (Rattus norvegicus) (Q9R1A7 whole entry, looked up): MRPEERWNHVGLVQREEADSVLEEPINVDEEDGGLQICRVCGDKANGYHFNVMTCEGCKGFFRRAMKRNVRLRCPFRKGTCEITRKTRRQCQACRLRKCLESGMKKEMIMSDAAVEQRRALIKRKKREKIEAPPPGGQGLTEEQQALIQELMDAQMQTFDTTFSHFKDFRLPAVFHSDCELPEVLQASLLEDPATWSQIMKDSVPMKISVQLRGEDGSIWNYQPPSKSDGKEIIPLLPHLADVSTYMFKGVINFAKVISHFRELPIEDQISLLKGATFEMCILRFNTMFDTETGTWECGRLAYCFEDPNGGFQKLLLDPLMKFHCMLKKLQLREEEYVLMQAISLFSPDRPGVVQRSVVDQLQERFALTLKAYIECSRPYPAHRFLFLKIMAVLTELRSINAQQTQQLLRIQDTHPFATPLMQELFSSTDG

[3] = qHTS assay for small molecule activators of the human pregnane X receptor (PXR) signaling pathway (AID 720659; call rule not given here); conditions: DPX-2 HepG2 CYP3A4-luciferase, 24 h; series mostly up to 92.3 µM
CAOV3 = assay: Primary qHTS to identify gynecologic anti-cancer compounds using libraries of approved drugs and bioactive compounds (AID 1345084); conditions: Gynecologic cancer cell panel viability, ATPlite luminescence, 48 h; series mostly up to 57.5 µM; further: nearly all actives have a fitted effect of over 55% in size; further: potency means the concentration at half of the fitted maximal effect
Summary of the method: (§2)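 Cell viability after 48 h drug treatment, ATPlite luminescence readout; five doses.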

CASKI = assay: as above; conditions: Gynecologic cancer cell panel viability, ATPlite luminescence, 48 h; series mostly up to 57.5 µM
Summary of the method: as §2

Es-2 = assay: as above; conditions: Gynecologic cancer cell panel viability, ATPlite luminescence, 48 h; series mostly up to 57.5 µM
Summary of the method: as §2

HeLa = assay: as above; conditions: Gynecologic cancer cell panel viability, ATPlite luminescence, 48 h; series mostly up to 57.5 µM
Summary of the method: as §2

JEG-3 = assay: as above; conditions: Gynecologic cancer cell panel viability, ATPlite luminescence, 48 h; series mostly up to 57.5 µM
Summary of the method: as §2

PA-1 = assay: as above; conditions: Gynecologic cancer cell panel viability, ATPlite luminescence, 48 h; series mostly up to 57.5 µM
Summary of the method: as §2

Tov-21-G = assay: as above; conditions: Gynecologic cancer cell panel viability, ATPlite luminescence, 48 h; series mostly up to 57.5 µM
Summary of the method: as §2

Tov112D = assay: as above; conditions: Gynecologic cancer cell panel viability, ATPlite luminescence, 48 h; series mostly up to 57.5 µM
Summary of the method: as §2

Hek293T = assay: as above; conditions: Gynecologic cancer cell panel viability, ATPlite luminescence, 48 h, control line for the selectivity index; series mostly up to 57.5 µM
Summary of the method: as §2

OV90 = assay: as above; conditions: Gynecologic cancer cell panel viability, ATPlite luminescence, 48 h; series mostly up to 57.5 µM
Summary of the method: as §2

SKOV3 = assay: as above; conditions: Gynecologic cancer cell panel viability, ATPlite luminescence, 48 h; series mostly up to 57.5 µM
Summary of the method: as §2

astro = control astrocytes; assay: Drug repurposing screens with cells derived from glioblastoma tumor samples (AID 1345199); conditions: viability, ATP luminescence, 48 h; series mostly up to 45.9 µM; further: nearly all actives have a fitted effect of over 40% in size; further: potency means the concentration at half of the fitted maximal effect
Summary of the method: as §1

C33A = assay: Primary qHTS to identify gynecologic anti-cancer compounds using libraries of approved drugs and bioactive compounds (AID 1345084); conditions: Gynecologic cancer cell panel viability, ATPlite luminescence, 48 h; series mostly up to 57.5 µM; further: nearly all actives have a fitted effect of over 55% in size; further: potency means the concentration at half of the fitted maximal effect
Summary of the method: as §2

[4] = qHTS assay to identify inhibitors of the type 1 interferon - major histocompatibility complex class I in skeletal muscle: Counter screen cell viability and HiBit confirmation (AID 1347412); conditions: iHSKM muscle cells + IFN-b, HiBiT or CellTiter-Glo, 24 h; Viability; at 45.9 µM (top of the series); further: nearly all actives have a fitted effect of over 60% in size
Summary of the method: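 CRISPR HLA-B*08:01-HiBit immortalized human myoblasts (C25cl48) stimulated with 4 ng/ml IFN-beta and compounds (12-point 1:3, top 46 uM final) for 24 h at 37 C. Duplicate plates read by HiBit lytic luminescence or CellTiter Glo ATP.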

[5] = at 46.1 µM (top of the series), tumour line C
[6] = at 45.9 µM (top of the series), tumour line B
[7] = at 45.9 µM (top of the series), tumour line D
[8] = at 20 µM (top of the series), tumour line C

For N[C@@H](Cc1ccc(O)c(O)c1)C(=O)O, the activity, negative = cell killing [1, 5] was 28.9%, the Potency [1] was 12600 nM (active) and the max response [2] was -10%. The outcome [3] was “inactive”.
In the case of N=C(N)c1ccc(OCCCCCOc2ccc(C(=N)N)cc2)cc1, the Potency (CAOV3) is reported as “inactive”, the Potency (CASKI) is reported as “inactive” and the Potency (Es-2) is reported as “inactive”. For the same compound, the Potency (HeLa) was “inactive”, the Potency (JEG-3) was “inactive” and the Potency (PA-1) was 5010 nM (active). The Potency (Tov-21-G) was “inactive”, the Potency (Tov112D) was “inactive” and the outcome [3] was “inactive”.
With CCc1cc(C(N)=S)ccn1 the Potency (CAOV3) was “inactive”, the Potency (CASKI) was “inactive” and the Potency (Es-2) was “inactive”. The Potency (HeLa) was “inactive”, the Potency (Hek293T) was “inactive” and the Potency (OV90) was “inactive”. The Potency (PA-1) was “inactive”, the Potency (SKOV3) was “inactive” and the Potency (Tov-21-G) was “inactive”. For the same compound, the Potency (Tov112D) was “inactive”, the activity, negative = cell killing [1, 6] was -9.3% and the activity, negative = cell killing [1, 7] was -29.7%. The activity, negative = cell killing [1, 5] was -26.9%, the Potency (astro) was “inactive” and the max response [2] was 7.13% and -2.63%.
For CCCCOc1ccc(CC(=O)NO)cc1, the Potency (CAOV3) was “inactive”, the Potency (CASKI) was “inactive” and the Potency (HeLa) was “inactive”. The Potency (Hek293T) was “inactive”, the Potency (OV90) was “inactive” and the activity, negative = cell killing [1, 8] was 38.6%. The activity, negative = cell killing ([1]; at 21.2 µM (top of the series), tumour line B) was -16.2%, the activity, negative = cell killing ([1]; at 21.2 µM (top of the series), tumour line D) was -14.5% and the Potency [1] was 11200 nM (active). For the same compound, the Potency (astro) was “inactive”.
For COc1cc2ncnc(Nc3cccc(Cl)c3)c2cc1OC, the Potency (C33A) was “inactive”, the Potency (CASKI) was “inactive” and the Potency (Es-2) was “inactive”. The Potency (HeLa) was “inactive”, the Potency (Hek293T) was “inactive” and the Potency (JEG-3) was “inactive”. For the same compound, the Potency (OV90) was “inactive”, the Potency (PA-1) was “inactive” and the Potency (Tov-21-G) was “inactive”. For the same compound, the Potency (Tov112D) was “inactive” and the activity change, negative = inhibition [4] was -9.03%.
For COC(=O)Nc1nc2ccc(S(=O)c3ccccc3)cc2[nH]1 (configuration not stated), the Potency (CAOV3) was “inactive”, the Potency (Es-2) was 3550 nM (active) and the Potency (HeLa) was 2820 nM (active). For the same compound, the Potency (PA-1) was 1580 nM (active), the Potency (Tov-21-G) was 3980 nM (active) and the Potency (Tov112D) was 1580 nM (active). It also gave an activity, negative = cell killing [1, 6] of -15.1%, an activity, negative = cell killing [1, 7] of -1.35% and an activity, negative = cell killing [1, 5] of -3.75%.
In the case of COC(=O)Nc1nc2ccc(Sc3ccccc3)cc2[nH]1, the Potency (Es-2) is reported as 2820 nM (active), the Potency (HeLa) is reported as 2240 nM (active) and the Potency (OV90) is reported as 10000 nM (active). For the same compound, the Potency (PA-1) was 1410 nM (active), the Potency (Tov-21-G) was 2820 nM (active) and the Potency (Tov112D) was 1410 nM (active). The activity, negative = cell killing [1, 8] was -28.6%, the Potency [1] was 224 nM (active) and the Potency (astro) was 631 nM (active).
